Screens as filed in PubChem BioAssay.
Compounds with a hit are over-represented: about 1.8% of the library has one in this group of screens.
GSTO1 inh – blocks human GSTO1 in RBBP9 counter-screen; P78417; recombinant GSTO1, activity-based probe fluorescence polarization; inhibition, % at 5.96 µM; 1.1% of 300,000 active; AID 1974;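 active means inhibition above the campaign mean inhibition plus 3 SD, cut at about 35% in these data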;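 further: 0% = GSTO1-1 with DMSO and 100% = wells lacking GSTO1-1 enzyme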
PAD4 FP inh – inhibitors of human PAD4. Q9UM07. recombinant PAD4, RCA probe fluorescence polarization. inhibition, % at 6.36 µM. 0.41% of 330,000 active;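 active means percent inhibition above a cutoff equal to the mean of all tested compounds plus 3 SD, cut at about 15% in these data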;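 further: 0% = PAD4 with RCA probe and DMSO and 100% = probe without PAD4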
Target sequence (Q9UM07 whole entry, looked up): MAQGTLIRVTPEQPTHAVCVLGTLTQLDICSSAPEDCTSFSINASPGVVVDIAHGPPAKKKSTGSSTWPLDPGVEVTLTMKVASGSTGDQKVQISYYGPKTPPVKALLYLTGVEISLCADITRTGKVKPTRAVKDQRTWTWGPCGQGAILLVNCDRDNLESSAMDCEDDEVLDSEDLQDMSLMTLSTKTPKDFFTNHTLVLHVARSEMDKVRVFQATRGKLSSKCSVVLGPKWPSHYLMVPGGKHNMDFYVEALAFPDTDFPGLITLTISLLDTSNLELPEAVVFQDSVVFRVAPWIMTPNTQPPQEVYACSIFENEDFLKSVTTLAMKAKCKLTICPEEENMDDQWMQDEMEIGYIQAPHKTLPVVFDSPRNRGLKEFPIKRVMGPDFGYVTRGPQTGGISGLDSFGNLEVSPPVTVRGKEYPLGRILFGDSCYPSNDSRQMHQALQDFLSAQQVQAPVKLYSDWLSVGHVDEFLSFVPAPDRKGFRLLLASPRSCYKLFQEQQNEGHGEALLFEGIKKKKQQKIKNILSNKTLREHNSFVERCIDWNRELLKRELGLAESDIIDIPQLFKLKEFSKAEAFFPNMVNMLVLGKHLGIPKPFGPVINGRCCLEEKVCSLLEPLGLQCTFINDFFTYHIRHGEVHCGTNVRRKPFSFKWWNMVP
Fam108B counter – Fam108B inhibition, counter-screen for RBBP9 inhibitors. recombinant Fam108B, FP-Rh probe fluorescence polarization. inhibition, % at 9.51 µM. 0.33% of 300,000 active;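 active means inhibition above the screen mean inhibition plus 3 SD, computed separately per campaign, cut at about 18% in these data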;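 further: inhibitors lower polarization as less probe binds the enzyme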
PME-1 inh – blocks human protein phosphatase methylesterase 1 | inhibition, % at 5.9 µM | AID 2130 | recombinant PME-1, FP-Rh probe fluorescence polarization | 0.53% of 320,000 active;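 active means inhibition above the campaign mean of all compounds plus 3 SD, cut at about 26% in these data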;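 further: competitive labeling of PME-1 active site by serine hydrolase directed probe; 0% = PME-1 with DMSO and 100% = wells lacking PME-1 enzyme; inhibitors block probe labeling so polarization falls and inhibition rises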
LYPLA2 counter – blocks human lysophospholipase 2, a PME1 counter-screen; AID 2177; recombinant LYPLA2, FP-Rh probe fluorescence polarization; inhibition, % at 5.9 µM; O95372; 0.38% of 320,000 active;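 active means inhibition above the screen-wide mean plus 3 SD, limit set per campaign, cut at about 26% in these data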;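 further: 0% = LYPLA2 with DMSO and 100% = wells lacking LYPLA2 enzyme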
LYPLA1 inh – counter-screen for PME1 inhibitors: inhibitors of human LYPLA1; O75608; recombinant LYPLA1, FP-Rh probe fluorescence polarization; inhibition, % at 5.9 µM; 0.16% of 320,000 active; AID 2174;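 active means inhibition above the mean of all tested compounds plus 3 SD, set per campaign, cut at about 14% in these data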;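 further: inhibitors block serine hydrolase probe labeling of LYPLA1 so polarization falls; 0% = enzyme with DMSO and 100% = wells lacking LYPLA1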
Active calls of the source: *.

What do the screens show for `O=c1nc(/C=C/c2cc([N+](=O)[O-])ccc2Cl)cc(C(F)(F)F)[nH]1`?
GSTO1 inh: 12; PAD4 FP inh: 5; Fam108B counter: 8; PME-1 inh: 27*; LYPLA2 counter: 5; LYPLA1 inh: -2

How did N#Cc1c(N)c2ccccn2c1C(=O)c1ccc(Br)cc1 do in these assays?
GSTO1 inh: -2; PAD4 FP inh: -6; Fam108B counter: 3; PME-1 inh: -3; LYPLA2 counter: 12; LYPLA1 inh: 0

Results for CC(C)(C)c1[nH]nc2c1C(c1ccco1)C(C#N)=C(N)O2 (centres undefined) ?
GSTO1 inh: 9; PAD4 FP inh: 0; Fam108B counter: -4; PME-1 inh: 1; LYPLA2 counter: -5; LYPLA1 inh: 0

Results for CCCn1c(CCC(=O)Nc2ccccc2Cc2ccccc2)nc2cc(S(=O)(=O)N3CCOCC3)ccc21 ?
GSTO1 inh: -8; PAD4 FP inh: -13; Fam108B counter: -14; PME-1 inh: 37*; LYPLA2 counter: -16; LYPLA1 inh: -9

What do the screens show for `COC(=O)c1ccc(C2c3c(oc4ccc(Cl)cc4c3=O)C(=O)N2CCN2CCOCC2)cc1` (centres undefined)?
GSTO1 inh: 2; PAD4 FP inh: 2; Fam108B counter: 7; PME-1 inh: 1; LYPLA2 counter: -2; LYPLA1 inh: 0

Results for CC(CCc1ccccc1)NC(=O)CN1CCN(Cc2ccccc2)C1=O (centres undefined) ?
GSTO1 inh: 1; PAD4 FP inh: -2; Fam108B counter: 2; PME-1 inh: 1; LYPLA2 counter: -1; LYPLA1 inh: -3

What do the screens show for `Cc1ccc2c(c1)cc1c(=O)n(CC(=O)NCCCc3ccccc3)nc(C)n12`?
GSTO1 inh: 2; PAD4 FP inh: 2; Fam108B counter: -1; PME-1 inh: -1; LYPLA2 counter: -4; LYPLA1 inh: -2

What do the screens show for `CC(C)c1ccc(NS(=O)(=O)c2ccc(-n3cccn3)cc2)cc1`?
GSTO1 inh: 35*; PAD4 FP inh: 1; Fam108B counter: -7; PME-1 inh: -2; LYPLA2 counter: 2; LYPLA1 inh: -2

Results for O=C(O)c1cc(NN=Nc2ccc(Br)cc2)cc([N+](=O)[O-])c1 ?
GSTO1 inh: 10; PAD4 FP inh: -2; Fam108B counter: 2; PME-1 inh: 40*; LYPLA2 counter: 6; LYPLA1 inh: 9

Results for Cc1cc(C)cc(NC(=O)C2CCCN2S(=O)(=O)c2ccc3c(c2)n(C)c(=O)c(=O)n3C)c1 (centres undefined) ?
GSTO1 inh: -4; PAD4 FP inh: -1; Fam108B counter: 2; PME-1 inh: 4; LYPLA2 counter: -5; LYPLA1 inh: 5

How did CCOc1ccc(/C=C2\CCCc3c2nc2ccccc2c3C(=O)O)cc1OC do in these assays?
GSTO1 inh: 5; PAD4 FP inh: 27*; Fam108B counter: 11; PME-1 inh: 4; LYPLA2 counter: 6; LYPLA1 inh: 8

What do the screens show for `COc1ccc(C(=O)c2oc3ccc(OC)cc3c2N)cc1`?
GSTO1 inh: -4; PAD4 FP inh: -4; Fam108B counter: 9; PME-1 inh: 33*; LYPLA2 counter: 4; LYPLA1 inh: 4

How did Cc1ccc(C(NC(=O)N2CCOCC2)=C(Cl)Cl)cc1F do in these assays?
GSTO1 inh: 36*; PAD4 FP inh: 5; Fam108B counter: 4; PME-1 inh: -2; LYPLA2 counter: 1; LYPLA1 inh: -1

How did CC(=O)c1ccc(NC(=O)CSc2nnc(-c3ccco3)c(-c3ccco3)n2)cc1 do in these assays?
GSTO1 inh: 35*; PAD4 FP inh: -4; Fam108B counter: 10; PME-1 inh: -2; LYPLA2 counter: 5; LYPLA1 inh: -4

How did O=c1cc(CSc2nc(NCc3ccccc3)c3ccccc3n2)nc2ccc(Cl)cn12 do in these assays?
GSTO1 inh: 42*; PAD4 FP inh: 5; Fam108B counter: 0; PME-1 inh: 3; LYPLA2 counter: -4; LYPLA1 inh: -5

How did CCNc1ccc(Br)cc(C(=O)/C=C/c2c(Cl)cccc2Cl)c1=O do in these assays?
GSTO1 inh: 37*; PAD4 FP inh: -7; Fam108B counter: 18; PME-1 inh: 13; LYPLA2 counter: 5; LYPLA1 inh: -3

How did CN1/C(=C/C=C(C#N)C#N)C(C)(C)c2ccccc21 do in these assays?
GSTO1 inh: 11; PAD4 FP inh: 2; Fam108B counter: -57; PME-1 inh: 51*; LYPLA2 counter: 5; LYPLA1 inh: 7

How did C=CCOc1ccc(CN(C)C(=O)c2ccc(CNS(=O)(=O)c3ccc(C)c(C)c3)cc2)cc1 do in these assays?
PAD4 FP inh: -3; PME-1 inh: 12; LYPLA2 counter: 8; LYPLA1 inh: -5
